Records with an inconclusive call do not appear. Unmarked numbers belong to inactive results. Active and inactive are the calls of the source. Calls come from the whole dose curve; as a rule, active = well fitted curve in the direction sought with a large enough effect; inconclusive = small, poorly fitted or top-dose-only effect, or another doubt; inactive = no such curve, though single readings can be large; an effect the other way counts as inactive or inconclusive.
What was measured:
[1] = Quantitative High-Throughput drug screen in 47 multiple myeloma cell lines against the NCATS MIPE library collection: KMS12PE_JCRB cell viability assay (AID 1918972); note: nearly all actives have a fitted effect of over 30% in size; note: potency is the fitted concentration of half-maximal effect
In short: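 Myeloma cells (500 per well) were exposed to MIPE 4.0 compounds by pin transfer and incubated 48 hours at 37C, 5% CO2. Viability was read as ATP by CellTiter-Glo luminescence, normalised to DMSO (100%) and media-only (0%) wells.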

[2] = Quantitative High-Throughput drug screen in 47 multiple myeloma cell lines against the NCATS MIPE library collection: KMS20_JCRB cell viability assay (AID 1918973); note: nearly all actives have a fitted effect of over 45% in size; note: potency is the fitted concentration of half-maximal effect
In short: (§1)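 Steps: seed 500 cells per well; pin-transfer MIPE 4.0 library; incubate 48 h at 37C, 5% CO2, humidified; add CellTiter-Glo, 5 min room temperature; read luminescence.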

[3] = Quantitative High-Throughput drug screen in 47 multiple myeloma cell lines against the NCATS MIPE library collection: NCIH929_DSMZ cell viability assay (AID 1918978); note: nearly all actives have a fitted effect of over 35% in size; note: potency is the fitted concentration of half-maximal effect
In short: (§2)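 Myeloma cells (500/well) treated with MIPE 4.0 compounds for 48 h at 37 °C, 5% CO2. Viability read as ATP via CellTiter-Glo luminescence after 5 min at RT; DMSO-only wells = 100%, media-only = 0% viability.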

[4] = Quantitative High-Throughput drug screen in 47 multiple myeloma cell lines against the NCATS MIPE library collection: OCIMY1_PLB cell viability assay (AID 1918979); note: nearly all actives have a fitted effect of over 35% in size; note: potency is the fitted concentration of half-maximal effect
In short: as §2

[5] = Quantitative High-Throughput drug screen in 47 multiple myeloma cell lines against the NCATS MIPE library collection: KMS28PE_JCRB cell viability assay (AID 1918983); note: nearly all actives have a fitted effect of over 35% in size; note: potency is the fitted concentration of half-maximal effect
In short: as §2

[6] = Quantitative High-Throughput drug screen in 47 multiple myeloma cell lines against the NCATS MIPE library collection: OPM1_PLB cell viability assay (AID 1918989); note: potency is the fitted concentration of half-maximal effect; nearly all actives have a fitted effect of over 40% in size
In short: as §2

[7] = Quantitative High-Throughput drug screen in 47 multiple myeloma cell lines against the NCATS MIPE library collection: SKMM1_PLB cell viability assay (AID 1919863); settings: SKMM1 myeloma viability, CellTiter-Glo ATP, 48 h; viability: stronger effect = lower value; note: nearly all actives have a fitted effect of over 35% in size; note: potency is the fitted concentration of half-maximal effect
In short: as §2

[8] = Quantitative High-Throughput drug screen in 47 multiple myeloma cell lines against the NCATS MIPE library collection: U266_ATCC cell viability assay (AID 1919864); note: nearly all actives have a fitted effect of over 35% in size; note: potency is the fitted concentration of half-maximal effect
In short: as §2

[9] = Quantitative High-Throughput drug screen in 47 multiple myeloma cell lines against the NCATS MIPE library collection: MM1S_ATCC cell viability assay (AID 1918980); note: nearly all actives have a fitted effect of over 45% in size; note: potency is the fitted concentration of half-maximal effect
In short: as §2

[10] = Quantitative High-Throughput drug screen in 47 multiple myeloma cell lines against the NCATS MIPE library collection: MM1R_ATCC cell viability assay (AID 1918981); note: nearly all actives have a fitted effect of over 35% in size; note: potency is the fitted concentration of half-maximal effect
In short: as §2

[11] = Quantitative High-Throughput drug screen in 47 multiple myeloma cell lines against the NCATS MIPE library collection: OCIMY7_PLB cell viability assay (AID 1918987); note: nearly all actives have a fitted effect of over 65% in size; note: potency is the fitted concentration of half-maximal effect
In short: as §2

[12] = Quantitative High-Throughput drug screen in 47 multiple myeloma cell lines against the NCATS MIPE library collection: OCIMY5_PLB cell viability assay (AID 1918988); note: nearly all actives have a fitted effect of over 65% in size; note: potency is the fitted concentration of half-maximal effect
In short: as §2

[13] = Quantitative High-Throughput drug screen in 47 multiple myeloma cell lines against the NCATS MIPE library collection: XG6_PLB cell viability assay (AID 1919865); note: nearly all actives have a fitted effect of over 40% in size; note: potency is the fitted concentration of half-maximal effect
In short: as §2

[14] = Quantitative High-Throughput drug screen in 47 multiple myeloma cell lines against the NCATS MIPE library collection: L363_DSMZ cell viability assay (AID 1918984); note: potency is the fitted concentration of half-maximal effect; nearly all actives have a fitted effect of over 40% in size
In short: as §2

[15] = Quantitative High-Throughput drug screen in 47 multiple myeloma cell lines against the NCATS MIPE library collection: KMS34_JCRB cell viability assay (AID 1918985); note: nearly all actives have a fitted effect of over 40% in size; note: potency is the fitted concentration of half-maximal effect
In short: as §2

[16] = Quantitative High-Throughput drug screen in 47 multiple myeloma cell lines against the NCATS MIPE library collection: KMS21BM_JCRB cell viability assay (AID 1918974); settings: ATP luminescence, 48 h; viability: at 45.8 µM (top of the series) unless noted; note: potency is the fitted concentration of half-maximal effect
In short: as §1

[17] = Quantitative High-Throughput drug screen in 47 multiple myeloma cell lines against the NCATS MIPE library collection: KMS26_JCRB cell viability assay (AID 1918975); note: nearly all actives have a fitted effect of over 45% in size; note: potency is the fitted concentration of half-maximal effect
In short: as §1

[18] = Quantitative High-Throughput drug screen in 47 multiple myeloma cell lines against the NCATS MIPE library collection: LP1_DSMZ cell viability assay (AID 1918982); note: nearly all actives have a fitted effect of over 35% in size; note: potency is the fitted concentration of half-maximal effect
In short: as §2

[19] = Quantitative High-Throughput drug screen in 47 multiple myeloma cell lines against the NCATS MIPE library collection: MOLP8_DSMZ cell viability assay (AID 1918977); note: nearly all actives have a fitted effect of over 45% in size
In short: as §2

[20] = Quantitative High-Throughput drug screen in 47 multiple myeloma cell lines against the NCATS MIPE library collection: MMM1_PLB cell viability assay (AID 1918976)
In short: as §2

SMILES: N#Cc1ccc(C(c2ccc(C#N)cc2)n2cncn2)cc1
- Potency [1]: inactive
- Potency [2]: inactive
- Potency [3]: inactive
- Potency [4]: 3.72 µM (active)
- Potency [5]: 6.62 µM (active)
- Potency [6]: 16.6 µM (active)
- Potency [7]: 6.62 µM (active)
- Potency [8]: 16.6 µM (active)

SMILES: Cc1ccc(NC(=O)c2cccc(C(C)(C)C#N)c2)cc1Nc1ccc2ncn(C)c(=O)c2c1
- Potency [1]: 5.9 µM (active)
- Potency [2]: 2.96 µM (active)
- Potency [4]: 0.264 µM (active)
- Potency [9]: 6.62 µM (active)
- Potency [10]: 6.62 µM (active)
- Potency [5]: 11.8 µM (active)
- Potency [11]: 0.935 µM (active)
- Potency [12]: 16.6 µM (active)
- Potency [7]: 1.66 µM (active)
- Potency [8]: 18.7 µM (active)
- Potency [13]: 5.26 µM (active)

SMILES: Cc1cn[nH]c1
- Potency [1]: 0.296 µM (active)
- Potency [2]: 0.332 µM (active)
- Potency [3]: 1.18 µM (active)
- Potency [4]: 1.87 µM (active)
- Potency [9]: 0.332 µM (active)
- Potency [10]: 0.132 µM (active)
- Potency [5]: 0.0743 µM (active)
- Potency [14]: 0.469 µM (active)
- Potency [15]: 0.0662 µM (active)
- Potency [12]: 0.0093 µM (active)
- Potency [6]: 1.66 µM (active)
- Potency [7]: 0.0662 µM (active)
- Potency [8]: 0.662 µM (active)
- Potency [13]: 0.296 µM (active)

SMILES: CS(=O)(=O)Oc1ccc2c(NC(N)=O)c(C(=O)c3ccc(Cl)cc3Cl)oc2c1
- Potency [1]: 9.35 µM (active)
- Potency [16]: 2.35 µM (active)
- Potency [17]: inactive
- Potency [3]: 9.35 µM (active)
- Potency [4]: inactive
- Potency [9]: 2.96 µM (active)
- Potency [10]: inactive
- Potency [18]: inactive
- Potency [5]: inactive
- Potency [14]: 6.62 µM (active)
- Potency [15]: inactive
- Potency [12]: inactive
- Potency [6]: 20.9 µM (active)
- viability [7]: 128%
- Potency [8]: 11.8 µM (active)
- Potency [13]: 16.6 µM (active)

SMILES: CC(C[N+](C)(C)C)OC(N)=O (centres undefined)
- Potency [1]: inactive
- Potency [17]: inactive
- Potency [19]: inactive
- Potency [3]: inactive
- Potency [4]: inactive
- Potency [9]: inactive
- Potency [10]: inactive
- Potency [18]: inactive
- Potency [12]: 16.6 µM (active)
- Potency [8]: inactive

SMILES: Nc1ccc(S(=O)(=O)Nc2ccnn2-c2ccccc2)cc1
- Potency [1]: inactive
- Potency [16]: inactive
- Potency [19]: inactive
- Potency [3]: inactive
- Potency [4]: inactive
- Potency [9]: inactive
- Potency [10]: inactive
- Potency [18]: inactive
- Potency [5]: inactive
- Potency [15]: inactive
- viability [7]: 145%
- Potency [13]: inactive

SMILES: Cc1cccc(-c2nn(C(=S)Nc3ccccc3)cc2-c2ccnc3ccccc23)n1
- Potency [1]: inactive
- Potency [17]: 6.62 µM (active)
- Potency [3]: 2.35 µM (active)
- Potency [4]: inactive
- Potency [9]: 16.6 µM (active)
- Potency [18]: 20.9 µM (active)
- Potency [5]: 18.7 µM (active)
- Potency [12]: 1.48 µM (active)
- Potency [13]: inactive

SMILES: NCCCC(N)(C(=O)O)C(F)F (centres undefined)
- Potency [1]: inactive
- Potency [17]: inactive
- Potency [20]: 0.526 µM (active)
- Potency [3]: 0.0526 µM (active)
- Potency [9]: 0.105 µM (active)
- Potency [10]: inactive
- Potency [18]: 1.48 µM (active)
- Potency [5]: inactive
- Potency [12]: 0.332 µM (active)
- viability [7]: 97%

SMILES: O=C(C=Cc1ccc(/C=C/C(=O)Nc2ccc(C3=NCCN3)cc2)cc1)Nc1ccc(C2=NCCN2)cc1
- Potency [1]: inactive
- Potency [2]: inactive
- Potency [19]: inactive
- Potency [3]: inactive
- Potency [4]: inactive
- Potency [18]: inactive
- Potency [15]: inactive
- viability [7]: 118%
- Potency [13]: inactive

SMILES: OCCC#Cc1nc(-c2ccc(F)cc2)c(-c2ccncc2)n1CCCc1ccccc1
- Potency [1]: 18.7 µM (active)
- Potency [2]: 16.6 µM (active)
- Potency [19]: inactive
- Potency [3]: 8.33 µM (active)
- Potency [10]: inactive
- Potency [5]: inactive
- Potency [14]: 5.26 µM (active)
- Potency [11]: 5.26 µM (active)
- Potency [6]: 18.7 µM (active)
- viability [7]: 114%
- Potency [8]: inactive

SMILES: Cc1oncc1C(=O)Nc1ccc(C(F)(F)F)cc1
- Potency [1]: inactive
- Potency [17]: inactive
- Potency [3]: 18.7 µM (active)
- Potency [4]: inactive
- Potency [9]: 14.8 µM (active)
- Potency [10]: inactive
- Potency [18]: 10.5 µM (active)
- Potency [11]: inactive
- viability [7]: 115%
- Potency [13]: 4.69 µM (active)

SMILES: CCc1cncnc1N1CCN(Cc2nc3ccc(C(F)(F)F)cc3[nH]2)CC1
- Potency [1]: 2.09 µM (active)
- Potency [17]: 4.18 µM (active)
- Potency [20]: 16.6 µM (active)
- Potency [4]: inactive
- Potency [9]: 18.7 µM (active)
- Potency [10]: 18.7 µM (active)
- Potency [5]: 20.9 µM (active)
- Potency [12]: 23.5 µM (active)
- Potency [6]: 18.7 µM (active)
- Potency [7]: 18.7 µM (active)
- Potency [8]: 6.62 µM (active)

SMILES: COc1c(Cl)cc2c([nH]c3cnccc32)c1NC(=O)c1cccnc1C
- Potency [1]: 20.9 µM (active)
- Potency [17]: 13.2 µM (active)
- Potency [19]: inactive
- Potency [3]: 0.743 µM (active)
- Potency [4]: inactive
- Potency [10]: 14.8 µM (active)
- Potency [18]: 7.43 µM (active)
- Potency [15]: 3.32 µM (active)
- Potency [11]: 2.09 µM (active)
- Potency [12]: 9.35 µM (active)
- Potency [6]: 2.96 µM (active)
- Potency [7]: 6.62 µM (active)
- Potency [13]: 0.166 µM (active)

SMILES: O=C1[C@H](Cc2ccc(O)cc2)N2C(=O)CCN(C(=O)NCc3ccccc3)[C@H]2CN1Cc1cccc2ccccc12
- Potency [1]: inactive
- Potency [17]: 7.43 µM (active)
- Potency [3]: 3.72 µM (active)
- Potency [4]: 16.6 µM (active)
- Potency [9]: 3.72 µM (active)
- Potency [10]: 3.32 µM (active)
- Potency [5]: 9.35 µM (active)
- Potency [12]: 4.18 µM (active)
- Potency [7]: 6.62 µM (active)
- Potency [13]: 4.18 µM (active)

SMILES: CNC[C@H](O)c1cccc(O)c1
- Potency [1]: inactive
- Potency [17]: inactive
- Potency [3]: inactive
- Potency [4]: inactive
- Potency [9]: inactive
- Potency [18]: inactive
- Potency [5]: inactive
- Potency [15]: inactive
- Potency [12]: 0.332 µM (active)
- Potency [13]: inactive
